This is an account of results in PubChem BioAssay (NCATS).

Inconclusive results are not listed. Calls of active or inactive are those of the source. Unless noted, the call rests on the fitted dose curve; in most records, active means well fitted curve in the direction sought with a large enough effect; inconclusive means small, poorly fitted or top-dose-only effect, or another doubt; inactive means no such curve, though single readings can be large; an effect the other way counts as inactive or inconclusive.

Assay [1] in a line: Quantitative High-Throughput drug screen in 47 multiple myeloma cell lines against the NCATS MIPE library collection: KMS28BM_JCRB cell viability assay (AID 1919874). Further: nearly all actives have a fitted effect of over 35% in size. Further: potency means the concentration at half of the fitted maximal effect. Put shortly:
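500 cells/well per myeloma line exposed to pinned MIPE 4.0 compounds for 48 h at 37 °C, 5% CO2. Viability read as ATP by CellTiter-Glo luminescence, normalised to DMSO-only (100%) and media-only (0%) wells.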

Assay [2] is described as follows: qHTS drug screen for cell cycle checkpoint inhibitors in PARPi-resistant BRCA-mutant ovarian cancer cell lines. (AID 1963452; calls by dose curve). Particulars: PEO1/OlaR viability, CellTiter-Glo luminescence, 96 h, stronger effect = lower value. Put shortly:
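PEO1, PEO4 and PEO1/OlaR ovarian cancer cells, 600 per well, exposed 96 h at 37C to a dilution series. Viability read by CellTiter-Glo luminescence, normalized to DMSO and empty wells; activity summarized as Z-AUC.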
In general terms: Quantitative high-throughput screening tests each substance at several concentrations.

Assay [3] concerns the target Cytochrome P450 2D6 (Homo sapiens) (UniProt P10635). Kind of assay: qHTS for inhibitors of CYP2D6 against the NCATS DSHEA and TCM libraries (AID 1919972). Further: on the % scale 0 is the no-effect control and ±100 the full control effect. Put shortly:
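Luminescent P450-Glo read-out of CYP2D6 turnover of a luciferin substrate after NADPH-driven reaction of 30-45 min at room temperature. Compounds were first preincubated 15 min with enzyme at titrated concentrations; quinidine was the intraplate control.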

The target in assay [4] is Cytochrome P450 2C9 (Homo sapiens) (UniProt P11712). Kind of assay: qHTS for inhibitors of CYP2C9 against the NCATS DSHEA and TCM libraries (AID 1919973). Further: potency means the concentration at half of the fitted maximal effect. Put shortly:
(§1)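 Read-out is luminescence after P450-Glo detection (30 min, RT). Before that: 15 min compound–enzyme preincubation, then 30-45 min reaction with 1x NADPH regeneration solution, substrate concentration isoform-specific.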

The target in assay [5] is Cytochrome P450 2C19 (Homo sapiens) (UniProt P33261). Kind of assay: qHTS for inhibitors of CYP2C19 against the NCATS DSHEA and TCM libraries (AID 1919974).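 Further: luminescence from luciferin released by CYP2C19 oxidation of a pro-luciferin substrate; on the % scale 0 is the no-effect control and ±100 the full control effect.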 Put shortly:
as §1

Assay [6] concerns the target Cytochrome P450 1A2 (Homo sapiens) (UniProt P05177). Kind of assay: qHTS for inhibitors of CYPIA2 against the NCATS DSHEA and TCM libraries (AID 1919976).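 Further: light from luciferin formed by CYP1A2 from a pro-luciferin substrate; series mostly up to about 37 µM; on the % scale 0 is the no-effect control and ±100 the full control effect.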 Put shortly:
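CYP1A2 + luciferin substrate, 100 mM KPO4-type buffer; cmpd 15 min RT; 1x NADPH regen, 30-45 min RT dark; detection reagent 30 min RT; luminescence. Minus-enzyme wells as background; furafylline intraplate control.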

Assay [7] in a line: qHTS Counterscreen for compound interference against the NCATS DSHEA and TCM libraries (AID 1919978).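 Further: compounds preincubated with 1 µM D-luciferin or buffer before detection reagent; % of control where 0% means no effect.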 Particulars: firefly luciferase detection reagent interference, luminescence. Put shortly:
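Interference check: test samples were incubated with D-luciferin (final 1 uM) or buffer only for 15 min, room temperature, in a qHTS titration up to 39.8 uM, then developed with detection reagent and read by luminescence.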

A short description of assay [8]: Dual reporter qHTS for agonist of Pregnane X Receptor (hPXR) against the NCATS DSHEA and TCM libraries: Fluorescence readout (AID 1920058). Further: 0% is about no effect. Put shortly: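 HepG2 hPXR-Luc, 2000 cells/well, 5 h attach; cpds ~24 h, 37 °C/5% CO2; CellTiter-Fluor 1 h; fluor. Ex/Em 405/540 nm = viability.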
A short description of assay [9]: Dual reporter qHTS for antagonist of Pregnane X Receptor (hPXR) against the NCATS DSHEA and TCM libraries: Fluorescence Readout (AID 1920061). Further: 0% is about no effect. Put shortly:
(§2)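 hPXR-Luc HepG2 cells exposed 24 h at 37 C to compounds with 2 uM rifampicin in antagonist mode; luciferase luminescence measured by ONE-Glo, with CellTiter-Fluor viability read beforehand.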

A short description of assay [10]: qHTS for identification of novel therapeutic agents for treatment of microphthalmiaassociated transcription factor (MiT) renal cell carcinoma (RCC) (AID 1963991). Particulars: CellTiter-Glo, 48 h, stronger effect = lower value. Put shortly: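 Three TFE3-fusion RCC lines (UOK109, UOK124, UOK145), 500 cells/well in complete medium, were treated with MIPE 4.0 compounds for 48 hours at 37 C. Viability was by CellTiter-Glo luminescence, normalized to DMSO (100%) and empty wells (0%); curves fitted over 11 concentrations.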

Assay [11] deals with Cytochrome P450 3A4 (Homo sapiens) (UniProt P08684). Kind of assay: qHTS for inhibitors of CYP3A4 against the NCATS DSHEA and TCM libraries (AID 1919971). Further: potency means the concentration at half of the fitted maximal effect. Put shortly: as §1
Assay [12] is described as follows: KB-3-1 P-gp reporter qHTS against the NCATS DSHEA and TCM libraries (AID 1919975). Further: 0% is about no effect. Put shortly:
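Cell viability qHTS: 500 KB-3-1 cells/well, substances in titration, ~72 h, 37C; luminescent CellTiter-Glo read.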

In assay [13] the target is Nuclear receptor subfamily 1 group I member 2 (Homo sapiens) (UniProt O75469). Kind of assay: Dual reporter qHTS for agonist of Pregnane X Receptor (hPXR) against the NCATS DSHEA and TCM libraries: Luminescence readout (AID 1920059). Further: 0% is about no effect. Put shortly: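 hPXR-Luc HepG2 cells, 2000/well in 5% charcoal-stripped FBS medium, attached 5 h, then exposed 24 h at 37C to compounds. Viability by CellTiter-Fluor, then luciferase luminescence with ONE-Glo.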

The target is the same in assay [14]. Kind of assay: Dual reporter qHTS for antagonist of Pregnane X Receptor (hPXR) against the NCATS DSHEA and TCM libraries: Luminescence Readout (AID 1920060).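 Further: HepG2 cells carrying hPXR luciferase reporter stimulated with rifampicin at 2 µM; 0% is about no effect.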 Put shortly: as §2
[15] abbreviates: measured here: PEO1 parental Z-AUC.
[16] abbreviates: TFE3-RCC UOK109 viability, measured here: UOK109 Z-AUC.
[17] abbreviates: TFE3-RCC viability, measured here: UOK124 Z-AUC.
[18] abbreviates: TFE3-RCC viability, measured here: UOK145 Z-AUC.

Chain of Nuclear receptor subfamily 1 group I member 2 (Homo sapiens) (O75469 whole entry, looked up): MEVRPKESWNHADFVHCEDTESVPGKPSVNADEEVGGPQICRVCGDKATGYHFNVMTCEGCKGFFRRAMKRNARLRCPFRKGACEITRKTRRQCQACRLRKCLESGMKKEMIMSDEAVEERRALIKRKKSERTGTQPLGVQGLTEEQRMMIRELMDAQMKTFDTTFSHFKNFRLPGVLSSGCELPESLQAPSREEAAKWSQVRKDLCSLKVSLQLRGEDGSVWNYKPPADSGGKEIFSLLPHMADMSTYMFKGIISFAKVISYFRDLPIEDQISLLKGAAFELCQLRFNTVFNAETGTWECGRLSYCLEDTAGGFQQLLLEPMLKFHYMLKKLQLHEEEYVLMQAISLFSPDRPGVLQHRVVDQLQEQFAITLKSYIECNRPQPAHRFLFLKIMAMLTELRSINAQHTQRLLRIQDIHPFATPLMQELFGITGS
Chain of Cytochrome P450 2C19 (Homo sapiens) (P33261 whole entry, looked up): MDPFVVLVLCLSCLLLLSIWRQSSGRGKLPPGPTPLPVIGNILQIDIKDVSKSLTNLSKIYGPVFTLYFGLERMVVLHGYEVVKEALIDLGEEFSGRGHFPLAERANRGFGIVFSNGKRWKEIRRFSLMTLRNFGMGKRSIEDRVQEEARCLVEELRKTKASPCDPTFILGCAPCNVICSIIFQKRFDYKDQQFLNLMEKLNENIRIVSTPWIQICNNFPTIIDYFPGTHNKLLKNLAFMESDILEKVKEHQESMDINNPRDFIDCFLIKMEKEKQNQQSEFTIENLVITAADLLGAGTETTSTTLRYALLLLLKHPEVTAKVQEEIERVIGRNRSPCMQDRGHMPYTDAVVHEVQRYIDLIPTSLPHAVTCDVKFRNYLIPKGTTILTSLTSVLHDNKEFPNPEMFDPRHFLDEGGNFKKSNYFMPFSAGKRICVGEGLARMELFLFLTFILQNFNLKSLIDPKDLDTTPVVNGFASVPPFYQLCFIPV
Chain of Cytochrome P450 2C9 (Homo sapiens) (P11712 whole entry, looked up, canonical isoform): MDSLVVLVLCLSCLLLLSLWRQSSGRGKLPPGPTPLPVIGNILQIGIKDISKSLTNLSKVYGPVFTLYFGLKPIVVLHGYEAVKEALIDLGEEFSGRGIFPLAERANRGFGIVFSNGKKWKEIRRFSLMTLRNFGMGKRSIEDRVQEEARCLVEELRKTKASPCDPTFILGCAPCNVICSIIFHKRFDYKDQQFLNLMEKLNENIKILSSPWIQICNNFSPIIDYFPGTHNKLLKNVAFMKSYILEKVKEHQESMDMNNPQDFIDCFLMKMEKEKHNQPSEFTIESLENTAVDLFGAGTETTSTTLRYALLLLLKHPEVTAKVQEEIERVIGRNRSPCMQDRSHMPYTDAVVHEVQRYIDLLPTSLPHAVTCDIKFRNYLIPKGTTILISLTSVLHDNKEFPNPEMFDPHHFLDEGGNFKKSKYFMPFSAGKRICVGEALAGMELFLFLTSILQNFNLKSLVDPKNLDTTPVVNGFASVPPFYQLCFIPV
Chain of Cytochrome P450 3A4 (Homo sapiens) (P08684 whole entry, looked up): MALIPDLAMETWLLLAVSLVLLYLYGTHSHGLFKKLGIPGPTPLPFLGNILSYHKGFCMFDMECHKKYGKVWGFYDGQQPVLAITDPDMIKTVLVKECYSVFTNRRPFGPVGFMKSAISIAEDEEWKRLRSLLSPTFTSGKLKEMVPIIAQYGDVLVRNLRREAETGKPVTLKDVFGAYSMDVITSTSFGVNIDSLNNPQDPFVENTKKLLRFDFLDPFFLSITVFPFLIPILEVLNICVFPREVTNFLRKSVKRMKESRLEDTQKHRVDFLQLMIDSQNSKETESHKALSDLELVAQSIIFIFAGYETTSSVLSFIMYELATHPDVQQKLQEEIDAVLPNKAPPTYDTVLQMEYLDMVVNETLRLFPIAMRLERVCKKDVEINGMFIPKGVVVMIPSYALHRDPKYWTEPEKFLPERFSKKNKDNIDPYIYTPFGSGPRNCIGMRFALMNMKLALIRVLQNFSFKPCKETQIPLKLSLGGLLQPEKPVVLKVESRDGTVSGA
Chain of Cytochrome P450 2D6 (Homo sapiens) (P10635 whole entry, looked up): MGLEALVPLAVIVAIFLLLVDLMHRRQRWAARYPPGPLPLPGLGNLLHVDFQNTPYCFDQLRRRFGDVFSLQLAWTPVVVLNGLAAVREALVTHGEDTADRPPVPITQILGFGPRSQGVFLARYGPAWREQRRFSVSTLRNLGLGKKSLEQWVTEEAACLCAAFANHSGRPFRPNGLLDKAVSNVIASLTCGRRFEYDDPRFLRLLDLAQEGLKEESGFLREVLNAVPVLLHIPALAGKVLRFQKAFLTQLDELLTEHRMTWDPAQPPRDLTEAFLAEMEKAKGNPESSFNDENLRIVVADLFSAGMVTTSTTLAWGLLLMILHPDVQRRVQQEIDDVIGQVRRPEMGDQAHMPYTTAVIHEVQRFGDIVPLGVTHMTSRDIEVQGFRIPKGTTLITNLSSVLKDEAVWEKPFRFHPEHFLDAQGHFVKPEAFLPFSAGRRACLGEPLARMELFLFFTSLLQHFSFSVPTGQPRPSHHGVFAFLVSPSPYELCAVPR
Chain of Cytochrome P450 1A2 (Homo sapiens) (P05177 whole entry, looked up): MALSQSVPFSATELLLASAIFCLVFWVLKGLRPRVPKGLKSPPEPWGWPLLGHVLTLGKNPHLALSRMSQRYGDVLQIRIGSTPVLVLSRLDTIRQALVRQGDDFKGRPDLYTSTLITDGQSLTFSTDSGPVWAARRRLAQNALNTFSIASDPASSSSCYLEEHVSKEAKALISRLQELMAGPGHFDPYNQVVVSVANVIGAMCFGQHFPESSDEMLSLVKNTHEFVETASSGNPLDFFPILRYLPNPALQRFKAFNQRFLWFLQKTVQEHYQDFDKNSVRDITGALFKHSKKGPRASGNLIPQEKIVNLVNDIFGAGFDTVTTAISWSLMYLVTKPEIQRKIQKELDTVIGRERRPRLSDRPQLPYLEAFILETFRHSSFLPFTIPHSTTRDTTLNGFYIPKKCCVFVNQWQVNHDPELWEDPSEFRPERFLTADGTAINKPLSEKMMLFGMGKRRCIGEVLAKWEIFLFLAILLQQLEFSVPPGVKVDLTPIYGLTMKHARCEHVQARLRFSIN

In the case of `N#CC(=C(N)Sc1ccc(N)cc1)c1ccccc1C(F)(F)F`, the Potency entry in assay [1] was “inactive”.
In the case of `CC1=C(C(=O)Nc2cc3cn[nH]c3cc2F)C(c2ccc(Cl)cc2F)N=C(c2ccnc(Cl)c2)N1` (stereo unspecified), the Potency in assay [1] was 23.5 µM (active). For the same compound, the Z-AUC was 0.0424 (inactive) in [2], 0.693 in assay [2] (setting [15]) and 0.963 in [2] (measured here: PEO4 Z-AUC).
Turning to `C=C(C)[C@@H]1CC[C@]2(C(=O)O)CC[C@]3(C)[C@H](CC[C@@H]4[C@@]5(C)CC[C@H](O)C(C)(C)[C@@H]5CC[C@]43C)[C@@H]12`, the Potency entry in [1], in [4] and in assay [6] was “inactive” each time. The result in assay [3], in assay [5], in [8] and in assay [9] was inactive. For the same compound, in assay [7], the max response was 1.9% (inactive). For the same compound, the figures for the Z-AUC in assay [2], in assay [2] (setting [15]) and in [2] (measured here: PEO4 Z-AUC) were 1.23 (inactive), 0.622 and 0.86, respectively. The results for the z-score in assay [10] (setting [16]), in [10] (setting [17]) and in assay [10] (setting [18]) were 0.38, 0.714 and 0.25, respectively.
Regarding `CO[C@@H]1[C@@H](O)[C@H](O)[C@@H](n2c3c(Cl)cccc3c3c4c(c5c6cccc(Cl)c6[nH]c5c32)C(=O)NC4=O)O[C@@H]1CO`, the Potency in assay [1] was 0.935 µM (active).
As to `O=C1c2c(O)cccc2[C@@H]([C@@H]2O[C@H](CO)[C@@H](O)[C@H](O)[C@H]2O)c2cc(CO)cc(O)c21`, the Potency result in [1] is “inactive”. Further, the Potency in assay [11] was 25.1 µM (active); in assay [4], 11.2 µM (active). In addition, the outcome in assay [5], in assay [12], in assay [8], in assay [13], in assay [14] and in [9] was inactive. In addition, in assay [7], the max response was -13.5% (inactive). In addition, the z-score worked out at 0.509 in assay [10] (setting [16]), 0.726 in assay [10] (setting [17]) and 0.571 in assay [10] (setting [18]).
In the case of `CCn1c(=O)c2c(nc(C=Cc3ccc(OC)c(OC)c3)n2C)n(CC)c1=O`, in assay [1], the Potency entry is “inactive”.
The same measure, in the same setting: as for `COc1cc2c(cc1O)CCC1C2CC[C@@]2(C)C1CC[C@@H]2O` (stereo partly specified), the figure is 0.935 µM (active); as for `COc1cc([C@@H]2c3cc4c(cc3[C@@H](O[C@@H]3O[C@@H]5CO[C@@H](c6cccs6)O[C@@H]5[C@H](O)[C@@H]3O)[C@H]3COC(=O)[C@H]23)OCO4)cc(OC)c1O`, 1.32 µM (active).
